From PubChem BioAssay
Rows were chosen to be rich in hits. Some 7.4% of all compounds tested hit in one or more screens of this group.
FLuc inh: inhibitors of firefly (Photinus pyralis) luciferase | P08659 | purified P. pyralis luciferase, luminescence, biochemical | Potency, µM (doses to about 115 µM), most hits filed as inhibitors | 76,000 tested, 2.5% active | AID 1347043; further: nearly all actives have a fitted effect of over 65% in size
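FLuc 10nM, D-luciferin 10uM, ATP 10uM, Mg acetate 10mM, Tris acetate pH 7.5, Tween/BSA; cpd qHTS; enzyme added last; CCD luminescence.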
NIH3T3 tox: kills NIH 3T3 cells | 94,000 tested, 4.3% active | NIH 3T3 viability, CellTiter-Glo ATP luminescence, 48-72 h | Potency, µM (series often up to 96.7 µM), for the others: at the highest dose activity change, negative = cytotoxicity, most hits filed as inhibitors | AID 1345082; further: nearly all actives have a fitted effect of over 55% in size
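Mouse fibroblast NIH 3T3 cells, 400 per well, received compound via pintool and were incubated for 48 or 72 hr prior to CellTiter-Glo ATP luminescence measurement.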
HEK293 tox: HEK 293 cell cytotoxicity | HEK 293 viability, ATP luminescence (CellTiter-Glo), 48-72 h | Potency, µM (highest dose often 115 µM), for the others: at the highest dose activity change, negative = cytotoxicity, actives largely listed as inhibitors | 94,000 tested, 6.6% active | AID 1345083; further: nearly all actives have a fitted effect of over 60% in size
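Cytotoxicity was scored by loss of ATP-coupled luminescence (CellTiter-Glo) in HEK 293 cells. Compound treatment ran 48 or 72 hr at 37 degree Celsius, 5% CO2, 95% humidity.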
SNCA expr inhib: inhibitors of alpha-synuclein (SNCA) gene expression; HEK-293 SNCA-luciferase knock-in, luminescence, 24 h; Potency, µM (series often up to 57.2 µM), without a hit: at the highest dose activity change, negative = inhibition, hits mostly inhibitors; 140,000 tested, 0.17% active;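 further: plate controls were DMSO cells for no effect and cell-free wells for full effect; nearly all actives have a fitted effect of over 45% in size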
SNCA viab count: cell viability loss counter-screen; 150,000 tested, 0.12% active; Potency, µM (top dose mostly 57.1 µM), without a hit: at the highest dose activity change, negative = cytotoxicity, actives largely listed as cytotoxic; HEK-293-SNCA-luc viability, GF-AFC fluorescence, 24 h;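 further: 0% = DMSO-treated cells and -100% = medium-only wells without cells; nearly all actives have a fitted effect of over 30% in size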
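HEK-293-SNCA-luc cells (1500/well) plated 24 h, then exposed 24 h to a dilution series; GF-AFC added 30 min at 37C, fluorescence 405/540 nm; normalised to medium-only and DMSO wells, Hill fit.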
hNpr1 antagonist: human Npr1 receptor antagonism; HEK293 hNpr1 GloSensor cGMP, ANP-stimulated luminescence; Potency, µM (highest dose often 46.3 µM), for inactives: at the highest dose activity change, negative = inhibition, actives largely listed as inhibitors; 76,000 tested, 1.6% active; AID 1347048; calls by dose curve; further: nearly all actives have a fitted effect of over 60% in size
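Compound pre-incubated 30 min at room temperature on GloSensor-loaded HEK293 cells stably carrying hNpr1 and the pGS-40F cGMP biosensor. Stimulation uses hNppA at 0.1 nM final; luminescence is taken at baseline and 20 min post-agonist.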
* hit, by the source's call; i = inactive; ? = inconclusive; · = not tested or not shown; ! = a repeat was not active; [ ] = dose if it differs, or a comment. Unless noted, the call rests on the fitted dose curve; in most records, active means well fitted curve in the direction sought with a large enough effect; inconclusive means small, poorly fitted or top-dose-only effect, or another doubt; inactive means no such curve, though single readings can be large; an effect the other way counts as inactive or inconclusive. Unless noted, on the % scale 0 is the no-effect control and ±100 the full control effect; potency means the concentration at half of the fitted maximal effect.

SMILES	FLuc inh	NIH3T3 tox	HEK293 tox	SNCA expr inhib	SNCA viab count	hNpr1 antagonist
Cc1cc(-c2cc3c(cn2)CN(Cc2ccc(F)c(F)c2)CCN3)ccn1	39.8µM*	?	70.8µM*	88.9%[87.6 µM]	-19.2%[87.6 µM]	3.2%[70.6 µM]
Cc1ccc(C2c3cc(OCc4nc(C(=O)N5CCCC5)co4)ccc3CCN2C(=O)C2CC2)cc1 (stereo not given)	i	?	39.8µM*	-9.7%	-7.7%	-2.0%
CNc1nccc(N2CCC(CC(=O)N3CCN(c4cccc(OC)c4)CC3)CC2)n1	i	?	25.1µM*	1.5%	-16.0%	?
Cc1ccc(C2Cn3nnc(C(=O)N4CCC(C(=O)NCc5cccc(Cl)c5)CC4)c3CO2)cc1 (stereo not given)	22.4µM*	-21.8%	-16.4%	53.1%	-6.3%	-7.1%
O=c1[nH]c(C2CCCN(Cc3cccc(-c4ccc(F)cc4F)c3)C2)nc2ccc(F)cc12 (stereo not given)	i	?	39.8µM*	?	-3.0%	?
COc1ccc(-c2cc(N3CCCC(NC(=O)c4ccccc4Cl)C3)n[nH]2)cc1 (stereo not given)	44.7µM*	?	?	33.4%	-27.4%	-3.6%
O=C(NCC(F)F)C1CCCCN1Cc1ccc(-c2cccs2)cc1 (stereo not given)	·	-25.1%	25.1µM*	43.8%	-5.9%[12.5 µM]	·
COc1ccccc1NC(=O)c1ccc(COc2ccc(C)c(C)c2)o1	·	·	·	124.7%	1.6%	·
COc1ccc(C(=O)N2CCC(C(NC(=O)c3ccccc3C)C(=O)NC(C)C(C)C)CC2)cc1 (stereo not given)	i	-15.1%	-8.8%	-22.3%	20µM*	-0.8%
CN(C)C[C@@H]1CN(Cc2ccccc2)C[C@H]1NS(=O)(=O)c1cccc(F)c1	·	-25.3%	-12.0%	12.7%	11.5%	·
Cc1ccc(C2Cn3nnc(C(=O)N4CCC(C(=O)NCc5cc(F)cc(F)c5)CC4)c3CO2)cc1 (stereo not given)	15.8µM*	i	-6.0%	103.0%	-12.3%	-0.6%
CSc1ccc(-c2cccc(C(=O)NCC(=O)N3CCOCC3)c2)cc1	·	?	?	58.6%	0.5%	·
CCn1cc(C(=O)N2CCCC(C(=O)Nc3cccc(-c4cc5ccccc5[nH]4)c3)C2)cn1 (stereo not given)	?	?	39.8µM*	-13.1%	-10.1%	-4.6%
CC1CC(C(O)C(C)(C)O)OC2CC3(C)C4(C)CCC5C(C)(C)C(=O)CCC5(C)C4CCC3(O)C12O (stereo not given)	·	·	·	·	15.5%[23.9 µM]	·
Cc1cc(Cl)ccc1S(=O)(=O)N1CC(c2nc(-c3ccncc3)no2)C1	i	?	?	-21.7%	1.1%	12.6µM*
O=C(NCCN[S+](=O)([O-])c1cccc(C(F)(F)F)c1)c1cccc(-c2ccsc2)c1	·	39.8µM*	?	-16.1%	-25.6%	·
COCC(=O)NC1CCN(c2nccc(Nc3ccc(OC)cc3)n2)CC1	·	?	?	10.9%	?	·
COc1ccc(C(=O)N2CCC([C@@H]3CNC[C@H]3CO)CC2)cc1	i	i	i	10.0%	3.5%[12.5 µM]	5.6%
O=C(c1cn(-c2ccccc2)nn1)N1CCCCCC1c1ccco1 (stereo not given)	i	?	?	93.3%	3.4%	-0.7%
Cc1cc(=O)n(CC(=O)Nc2ccc(C)c(C)c2)c(N2CCc3ccccc3C2)n1	i	-1.8%	?	35.8%	-7.8%	-12.9%
COCCNc1ncccc1-c1noc([C@@H]2CCCN2Cc2ccncc2)n1	i	-23.4%[174 µM]	?	10.3%[87.6 µM]	-15.1%[87.6 µM]	-0.2%[70.6 µM]
COc1cccc(C(=O)N2CCC(C(NC(=O)c3ccccc3)C(=O)NCc3ccco3)CC2)c1 (stereo not given)	i	?	?	-1.3%	6.9%	0.6%
Cc1nc(CC2CCN(C(=O)c3cc4c(s3)CCC(C)C4)CC2)no1 (stereo not given)	39.8µM*	?	?	68.9%	4.2%	-2.3%
Cc1nnc2ccc(N3CCN(C(=O)c4ccncc4)CC3)nn12	·	-1.5%[138 µM]	-4.8%[172 µM]	·	·	·
